Experimental data reported in PubChem BioAssay.
Calls of active or inactive are those of the source.

Key:
[1] = tested on: Plasmodium falciparum Sir2 (PF13_0152, Sir2A); assay: pfSir2 binders on small-molecule microarrays, primary screen, biochemical, small-molecule microarray, 635 nm fluorescence (AID 1098); conditions: small-molecule microarray binding, fluorescence 635 nm; higher = more signal;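 further: score merges spot fluorescence intensity with its signal-to-noise ratio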
[2] = small-molecule microarray binders of probe aDKK1, primary screen, biochemical, biotinylated probe, 635/667 nm fluorescence (AID 1099); conditions: higher = more signal;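 further: score merges 667nm spot fluorescence with signal to noise across triplicate slides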
[3] = small-molecule microarray binders of probe aCHRDL2, primary screen, biochemical, biotinylated probe, 635/667 nm fluorescence (AID 1100); conditions: higher = more signal
[4] = splicing luciferase reporter signal modulators, primary screen, spliceosome inhibition project, cell-based, HEK293, splice +/- reporter (AID 1101); conditions: luminescence, 24 h, higher = more signal, called active from +8 up or from −8 down;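 further: HEK293 cells carrying a splicing-competent luciferase reporter gene; test concentration not given here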
[5] = molecular target: Fibroblast growth factor 10 (Homo sapiens) (UniProt O15520); assay: FGF10 binders on small-molecule microarrays, primary screen, biochemical, small-molecule microarray, 635 nm fluorescence (AID 1102); conditions: FGF10 binding, fluorescence 635 nm, higher = more signal
[6] = tested on: glycogen synthase kinase-3 (GSK3A per assay name; protocol says GSK3B); assay: GSK3 binders on small-molecule microarrays, primary screen, biochemical, small-molecule microarray, 635 nm fluorescence, GSK3A (AID 1103); conditions: small-molecule microarray binding, fluorescence 635 nm; higher = more signal; further: the record names both GSK3A and GSK3B
[7] = molecular target: Epidermal growth factor receptor (Homo sapiens) (UniProt P00533); assay: EGFR binders on small-molecule microarrays, primary screen, biochemical, small-molecule microarray, 635 nm fluorescence (AID 1104); conditions: EGFR binding, higher = more signal;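 further: score merges 667 nm emission intensity with spot signal to noise over triplicate slides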
[8] = molecular target: Follistatin-related protein 3 (Homo sapiens) (UniProt O95633); assay: FSTL3 binders on small-molecule microarrays, primary screen, biochemical, small-molecule microarray, 635 nm fluorescence (AID 1105); conditions: FSTL3 binding, higher = more signal;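 further: score merges emission near 667 nm and signal to noise per printed spot across three slides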
[9] = molecular target: Dickkopf-related protein 1 (Homo sapiens) (UniProt O94907); assay: DKK1 binders on small-molecule microarrays, primary screen, biochemical, small-molecule microarray, 635 nm fluorescence scan (AID 1106); conditions: DKK1 binding, higher = more signal;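 further: score merges emission near 667 nm with signal to noise over three replicate slides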
[10] = tested on: Inhibin beta A chain (activin A); assay: INHBA (activin A) binders on microarrays, primary screen, biochemical, small-molecule microarray, 635 nm fluorescence scan (AID 1107); conditions: small-molecule microarray binding, higher = more signal;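 further: mouse activin A protein probed at 4.33 µg/mL on printed slides; score merges bound-protein fluorescence near 667 nm with spot signal-to-noise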
[11] = tested on: Human papillomavirus type 1a protein E7 (residues 44-93); assay: HPV1a E7 fragment binders on microarrays, primary screen, biochemical, small-molecule microarray, residues 44-93, 635 nm fluorescence (AID 1108); conditions: small-molecule microarray binding, fluorescence 635 nm; higher = more signal;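 further: E7 fragment applied at 1 µg/mL in TBST for 1 h at 4 C; score combines spot fluorescence with its signal to noise ratio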
[12] = modulators of HCV replicon luciferase signal, primary screen, HCV replication inhibitor project, Huh7 cells, luciferase reporter (AID 1109); conditions: 48 h, higher = more signal;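 further: huh7 hepatoma cells harbouring a luciferase neomycin HCV replicon reporter; luciferase luminescence as measure of HCV replicon replication; test concentration not given here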
[13] = molecular target: Left-right determination factor 2 (Homo sapiens) (UniProt O00292); assay: LEFTY2 binders on small-molecule microarrays, primary screen, biochemical, small-molecule microarray, 635 nm fluorescence scan (AID 1110); conditions: LEFTY2 binding, higher = more signal
[14] = molecular target: Calmodulin-1 (Homo sapiens) (UniProt P0DP23); assay: CALM1 binders on microarrays, EGTA buffer, profiling panel, biochemical, small-molecule microarray, Cy5-labelled CALM1 (AID 1111); conditions: Cy5-CALM1 binding fluorescence, higher = more signal;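 further: labelled calmodulin applied in Tris saline Tween buffer holding calcium plus EGTA and DTT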
[15] = molecular target: Calmodulin-1 (Homo sapiens) (UniProt P0DP23); assay: calcium-bound CALM1 binders on microarrays, profiling panel, artefact control for SMM control-protein annotation, biochemical, small-molecule microarray, Cy5-labelled CALM1, plus calcium (AID 1112); conditions: Cy5-CALM1 binding fluorescence, higher = more signal;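 further: score merges spot fluorescence with signal to noise from triplicate slides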
[16] = small-molecule microarray binders of probe aWnt5a, primary screen, biochemical, biotinylated probe, 635/667 nm fluorescence (AID 1113); conditions: higher = more signal;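 further: score merges 667 nm fluorescence intensity with signal-to-noise per printed feature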
[17] = small-molecule microarray binders of probe aShh, primary screen, biochemical, biotinylated probe, 635/667 nm fluorescence (AID 1114); conditions: higher = more signal;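 further: probe is biotin-labelled aShh protein from a stem cell growth factor screen; measures binding of labelled protein to compounds printed on the slide; score merges feature fluorescence at 667 nm with signal-to-noise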
[18] = small-molecule microarray binders of probe aNog, primary screen, biochemical, biotinylated probe, 635/667 nm fluorescence (AID 1115); conditions: higher = more signal;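 further: probe is biotinylated aNog protein used at 0.15 µg/mL for 1 h at 4 C; z-score combines 667 nm fluorescence of each spot with its signal to noise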
[19] = molecular target: Torsin-1A-interacting protein 1 (Homo sapiens) (UniProt Q5JTV8); assay: LAP1 binders from COS7 cell lysate, primary screen, small-molecule microarray, 635/667 nm fluorescence (AID 1116); conditions: COS7-hLAP1 lysate binding, 635 nm fluorescence, higher = more signal
[20] = molecular target: Alpha-bungarotoxin (Bungarus multicinctus) (UniProt P60615); assay: alpha-bungarotoxin binders on microarray, profiling panel, artefact control for SMM control protein annotation, biochemical, small-molecule microarray, Alexa647 label, 635/667 nm fluorescence (AID 1117); conditions: alpha-BTX-A647 binding fluorescence, higher = more signal
Sequence of Alpha-bungarotoxin (Bungarus multicinctus) (P60615 whole entry, looked up): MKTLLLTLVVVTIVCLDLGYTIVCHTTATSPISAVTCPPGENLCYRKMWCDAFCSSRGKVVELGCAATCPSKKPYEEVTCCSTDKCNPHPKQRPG

Sequence of Left-right determination factor 2 (Homo sapiens) (O00292 whole entry, looked up): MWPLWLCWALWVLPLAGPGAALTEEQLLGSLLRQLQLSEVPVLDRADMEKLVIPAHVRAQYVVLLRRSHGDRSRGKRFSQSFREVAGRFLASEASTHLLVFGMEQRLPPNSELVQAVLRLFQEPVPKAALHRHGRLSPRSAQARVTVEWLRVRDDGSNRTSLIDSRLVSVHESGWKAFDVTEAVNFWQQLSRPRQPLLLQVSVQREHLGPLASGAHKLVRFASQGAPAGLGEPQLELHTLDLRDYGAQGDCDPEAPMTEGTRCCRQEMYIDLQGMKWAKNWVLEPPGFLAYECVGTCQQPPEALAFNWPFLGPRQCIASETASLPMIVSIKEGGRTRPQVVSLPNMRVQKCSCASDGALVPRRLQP
Sequence of Follistatin-related protein 3 (Homo sapiens) (O95633 whole entry, looked up): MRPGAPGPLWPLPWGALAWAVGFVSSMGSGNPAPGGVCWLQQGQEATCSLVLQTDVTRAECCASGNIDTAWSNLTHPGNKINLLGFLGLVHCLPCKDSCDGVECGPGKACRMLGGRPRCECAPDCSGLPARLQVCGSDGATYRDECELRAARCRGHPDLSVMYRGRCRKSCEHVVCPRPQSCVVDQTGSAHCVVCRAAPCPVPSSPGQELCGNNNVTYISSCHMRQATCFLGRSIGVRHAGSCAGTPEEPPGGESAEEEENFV
Sequence of Torsin-1A-interacting protein 1 (Homo sapiens) (Q5JTV8 whole entry, looked up): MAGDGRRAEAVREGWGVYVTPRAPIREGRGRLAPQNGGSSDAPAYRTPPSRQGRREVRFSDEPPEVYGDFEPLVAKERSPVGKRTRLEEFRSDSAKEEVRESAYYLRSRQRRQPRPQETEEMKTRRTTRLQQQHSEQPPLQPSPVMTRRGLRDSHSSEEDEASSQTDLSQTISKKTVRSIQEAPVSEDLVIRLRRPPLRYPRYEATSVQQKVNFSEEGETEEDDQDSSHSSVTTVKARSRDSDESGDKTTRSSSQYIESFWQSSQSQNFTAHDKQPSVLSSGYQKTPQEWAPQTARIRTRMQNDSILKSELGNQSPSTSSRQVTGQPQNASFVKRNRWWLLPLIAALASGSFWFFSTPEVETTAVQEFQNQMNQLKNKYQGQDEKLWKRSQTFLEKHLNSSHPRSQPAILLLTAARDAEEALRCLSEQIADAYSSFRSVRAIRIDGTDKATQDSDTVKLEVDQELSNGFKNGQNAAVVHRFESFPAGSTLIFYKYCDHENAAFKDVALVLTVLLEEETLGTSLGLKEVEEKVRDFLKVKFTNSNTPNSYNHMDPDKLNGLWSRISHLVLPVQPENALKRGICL
Sequence of Dickkopf-related protein 1 (Homo sapiens) (O94907 whole entry, looked up): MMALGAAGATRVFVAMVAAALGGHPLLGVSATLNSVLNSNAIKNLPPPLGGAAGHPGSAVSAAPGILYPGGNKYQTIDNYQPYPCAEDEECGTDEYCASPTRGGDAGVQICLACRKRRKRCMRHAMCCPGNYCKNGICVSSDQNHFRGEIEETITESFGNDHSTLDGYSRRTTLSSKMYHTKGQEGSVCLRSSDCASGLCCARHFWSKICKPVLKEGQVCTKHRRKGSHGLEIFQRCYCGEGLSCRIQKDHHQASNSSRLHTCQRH
Sequence of Fibroblast growth factor 10 (Homo sapiens) (O15520 whole entry, looked up): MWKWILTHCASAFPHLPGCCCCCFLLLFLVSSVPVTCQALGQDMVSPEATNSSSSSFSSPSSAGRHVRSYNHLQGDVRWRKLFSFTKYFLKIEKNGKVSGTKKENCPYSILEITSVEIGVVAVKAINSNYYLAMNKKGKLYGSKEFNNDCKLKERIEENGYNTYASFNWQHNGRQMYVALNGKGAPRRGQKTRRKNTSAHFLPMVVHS
Sequence of Epidermal growth factor receptor (Homo sapiens) (P00533 whole entry, looked up): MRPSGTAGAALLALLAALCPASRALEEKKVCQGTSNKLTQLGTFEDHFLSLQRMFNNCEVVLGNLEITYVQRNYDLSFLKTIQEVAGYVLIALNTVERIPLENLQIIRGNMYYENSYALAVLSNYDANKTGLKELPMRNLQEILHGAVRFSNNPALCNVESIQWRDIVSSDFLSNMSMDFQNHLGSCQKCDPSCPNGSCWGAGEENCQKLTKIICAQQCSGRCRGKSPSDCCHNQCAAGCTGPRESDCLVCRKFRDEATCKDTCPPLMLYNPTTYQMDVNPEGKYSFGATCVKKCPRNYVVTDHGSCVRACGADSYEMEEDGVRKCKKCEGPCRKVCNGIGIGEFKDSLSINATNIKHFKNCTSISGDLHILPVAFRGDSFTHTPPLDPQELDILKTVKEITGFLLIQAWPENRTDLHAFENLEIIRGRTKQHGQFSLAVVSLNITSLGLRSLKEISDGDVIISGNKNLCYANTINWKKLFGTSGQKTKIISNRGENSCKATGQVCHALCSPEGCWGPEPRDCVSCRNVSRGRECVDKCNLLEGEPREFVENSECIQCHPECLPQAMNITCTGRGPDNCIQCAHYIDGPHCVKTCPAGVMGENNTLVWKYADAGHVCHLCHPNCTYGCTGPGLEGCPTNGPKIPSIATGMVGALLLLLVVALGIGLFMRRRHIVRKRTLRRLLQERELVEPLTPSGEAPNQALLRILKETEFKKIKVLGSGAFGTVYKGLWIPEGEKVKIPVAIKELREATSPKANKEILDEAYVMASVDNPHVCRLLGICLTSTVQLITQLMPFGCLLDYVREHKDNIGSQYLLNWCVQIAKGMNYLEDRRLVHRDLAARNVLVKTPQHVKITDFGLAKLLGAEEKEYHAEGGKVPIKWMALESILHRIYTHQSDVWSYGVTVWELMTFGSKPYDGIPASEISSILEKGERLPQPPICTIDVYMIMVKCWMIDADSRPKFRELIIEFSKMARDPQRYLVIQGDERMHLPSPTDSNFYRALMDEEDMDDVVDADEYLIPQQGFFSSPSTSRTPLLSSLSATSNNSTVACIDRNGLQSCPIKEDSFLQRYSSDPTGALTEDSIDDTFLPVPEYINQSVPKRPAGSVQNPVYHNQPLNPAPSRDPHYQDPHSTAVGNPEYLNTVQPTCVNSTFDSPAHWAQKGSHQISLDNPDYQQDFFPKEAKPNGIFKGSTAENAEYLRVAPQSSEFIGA

Row | Structure (SMILES) | composite z-score [1] | composite z-score [2] | composite z-score [3] | z-score [4] | composite z-score [5] | composite z-score [6] | composite z-score [7] | composite z-score [8] | composite z-score [9] | composite z-score [10] | composite z-score [11] | z-score [12] | composite z-score [13] | composite z-score [14] | composite z-score [15] | composite z-score [16] | composite z-score [17] | composite z-score [18] | composite z-score [19] | composite z-score [20]
1 | CC(C)(C)OC(=O)CC[C@]1(C(=O)NCCN2CCOCC2)COC(c2ccc(OCCCO)cc2)=N1 | 0.706 | 0.0968 | 0.465 | -0.686 (inactive) | 1.42 | 0.743 | -0.422 | 0.683 | -0.105 | 0.295 | 1.42 | -0.464 | 0.051 | 0.762 | -0.23 | 0.0559 | -0.0066 | 0.951 | 1.27 | 0.791
2 | COc1ccc(C(=O)Nc2cccc(CN3C(=O)[C@]4(O[C@H](CCn5cc(CCO)nn5)[C@@H]([Si](C)(C)c5ccc(OC)cc5)[C@@H]4C)c4ccccc43)c2)cc1 | 0.83 | 0.601 | 0.127 | 2.05 (inactive) | 0.17 | 0.495 | 0.529 | 1.01 | 0.201 | 1.55 | 1.31 | -5.09 | 0.785 | 0.628 | -0.0319 | -0.0685 | -0.0769 | 0.0471 | 0.456 | 0.547
3 | O=C1NC(=O)C2C1C=CC(C(O)c1ccc(I)cc1)N2Nc1ccccn1 (stereo not given) | 1.33 | 0.0824 | 0.464 | 1.04 (inactive) | -0.0548 | -0.269 | 0.268 | -0.0861 | 0.153 | 1.14 | -0.409 | -0.533 | 0.379 | 0.532 | 0.267 | 0.0136 | 0.282 | 0.0403 | -0.593 | 0.636
4 | C=CC[C@]1(C(=O)NCc2ccccc2)N=C(c2ccc(OCCCO)cc2)O[C@H]1c1ccccc1CN=[N+]=[N-] | 1.51 | 0.709 | 0.899 | -0.169 (inactive) | 1.19 | 1.24 | 0.171 | 1.39 | 0.607 | 0.835 | 1.42 | -2.42 | 0.13 | 0.764 | 0.358 | -0.001 | -0.0146 | -0.516 | 0.854 | 0.361
5 | NCCCCCNC(=O)[C@H]1C[C@H]2C(=O)N[C@@H](Cc3ccccc3)C(=O)N2[C@H]1c1cccc(OCCO)c1 | 0.0864 | 1.15 | 0.942 | -0.365 (inactive) | -0.0314 | 0.213 | 0.0441 | 0.6 | 0.4 | 1.34 | 0.509 | -0.82 | 0.115 | 1.85 | 1.06 | 0.0328 | 0.246 | 0.296 | 2.09 | 2.07
6 | O=C1O[C@H](c2ccccc2)[C@H](c2ccccc2)N2[C@H]1[C@@H](C(=O)NC[C@H](O)c1ccccc1)[C@]1(C(=O)Nc3ccc(C#CC4=CCCCC4)cc31)[C@H]2c1ccccc1OCCO | 0.312 | 0.697 | 0.722 | -1.74 (inactive) | 0.439 | 1.13 | 0.208 | 0.627 | 0.359 | 1.06 | 1.06 | -3.16 | 0.155 | 1.42 | 0.944 | 0.0101 | 0.328 | 0.157 | 1.02 | 1.7
7 | CCOC(=O)C[C@H]1[C@H](OC(=O)c2cc3ccccc3oc2=O)[C@@H](NC(=O)CC(C)C)c2cc(OCCCO)ccc2N1C(=O)c1ccccc1 | 0.0288 | -0.179 | -0.428 | -1.04 (inactive) | 0.644 | 0.53 | 0.393 | 0.358 | 0.371 | -0.0294 | 0.886 | 0.186 | 0.371 | -0.299 | -0.543 | 0.0317 | -0.0011 | 0.819 | 0.124 | 1.06
8 | CC1CC/C=C\[C@H]2OC34C=CCN(Cc5ccccc5)C(=O)[C@H]3N(C(C)CO)C(=O)[C@@H]4C2C(=O)O1 (stereo not given in full) | -0.588 | -0.169 | -0.506 | 0.441 (inactive) | 0.0204 | -0.444 | -0.492 | 0.196 | 0.33 | 0.951 | -1.75 | -0.514 | 0.267 | -0.756 | -0.857 | -0.148 | 0.0952 | -0.193 | -0.457 | -0.463
9 | COc1ccc(C#Cc2ccc3c(c2)[C@]2(C(=O)N3)[C@H](c3ccc(O)cc3)N3[C@H](c4ccccc4)[C@H](c4ccccc4)OC(=O)[C@H]3[C@@H]2C(=O)N2CCc3cc(OC)c(OC)cc3C2)cc1 | 1.46 | -0.157 | -0.208 | 1.34 (inactive) | 0.768 | 1.26 | 0.469 | 0.853 | 0.31 | 0.155 | 1.36 | -1.11 | 0.406 | 1.02 | 0.745 | -0.0643 | -0.161 | -0.0503 | 0.7 | 1.67
10 | C=CCOC(=O)[C@H]1[C@@H]2C(=O)O[C@@H](c3ccccc3)[C@@H](c3ccccc3)N2[C@@H](c2ccc(OCCOC(=O)[C@H]3C[C@H]4C(=O)N[C@@H](CCCCN(C)C)C(=O)N4[C@H]3c3cccc(OCCO)c3)cc2)[C@]12C(=O)Nc1ccc(I)cc12 | 0.79 | -0.267 | -0.254 | 1.52 (inactive) | 1.32 | 1.16 | 0.527 | 1.46 | 1.07 | 1.11 | 1.4 | -2.45 | 0.713 | -0.0131 | -0.12 | 0.108 | 0.0671 | 1.18 | 0.811 | 1.27
